Laboratory results taken from PubChem BioAssay (EPA / NIEHS).
Values joined by “and” are separate entries in the source; they are usually repeats but may differ in a detail not shown here. Identical values can stand only once. More than one record can exist for a structure, and the calls need not agree. Active and inactive are the calls of the source. Rule for the calls: active = hit-call score of the fitted dose curve at least 0.9, where 1 is the maximum; inactive = score below 0.9.

What was measured:
[1] = ATG_E_Box_CIS: Attagene CIS-FACTORIAL HepG2 Assay for human Enhancer Box (E-box) (AID 2282936); details: HepG2 E-box cis-reporter transcription, actives raise or lower the signal
How it was run: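 DMSO served as negative control and baseline for bidirectional fitting. Human hepatoma HepG2 cells, transiently transfected with cis-reporter constructs, were dosed 24 h; reporter mRNA read by RT-PCR and capillary electrophoresis.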

[2] = ATG_M_61_CIS: Attagene CIS-FACTORIAL HepG2 Assay for M61 Transcription Factor (Internal Marker) (AID 2282937); details: HepG2 Attagene CIS-FACTORIAL M61 internal marker reporter; actives raise or lower the signal
How it was run: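 Human liver HepG2, transient MRTU transfection (cis promoter elements), 24 h compound. Total RNA → oligo(dT) RT → PCR → FAM label → HpaI → CE. Internal background marker; bidirectional fitting, DMSO = baseline.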

[3] = ATG_EGR_CIS: Attagene CIS-FACTORIAL HepG2 Assay for human Early Growth Response 1 (EGR1) (AID 2282938); details: HepG2 Attagene CIS-FACTORIAL EGR reporter mRNA; actives raise or lower the signal
How it was run: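 Transient transfection of human HepG2 with multiple cis-regulated reporter units, chemical exposure 24 h, total RNA isolated. Reverse transcription, PCR, fluorescent labelling and capillary electrophoresis quantify reporter transcripts; activity fitted bidirectionally against DMSO.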

[4] = ATG_M_19_CIS: Attagene CIS-FACTORIAL HepG2 Assay for M19 Transcription Factor (Internal Marker) (AID 2282939); details: HepG2 Attagene CIS-FACTORIAL M19 internal marker reporter; actives raise or lower the signal
How it was run: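 Background-control endpoint from a multiplexed HepG2 reporter panel. Cells carrying cis-regulated reporter constructs are treated 24 h, then reporter transcripts are amplified, fluorescently labelled and sized by capillary electrophoresis. DMSO defines baseline.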

[5] = ATG_ERE_CIS: Attagene CIS-FACTORIAL HepG2 Assay for Estrogen Response Element (ERE) (AID 2282940); details: HepG2 ERE cis-reporter, Attagene RNA transcript; actives raise or lower the signal
How it was run: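 Cells used were human hepatoma HepG2, transfected with multiple reporter transcription units under cis-regulatory promoters. Reporter mRNA, read 24 h post-dosing via fluorescent RT-PCR products on capillary electrophoresis, was fitted bidirectionally relative to DMSO.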

[6] = ATG_Ets_CIS: Attagene CIS-FACTORIAL HepG2 Assay for human Erythroblast Transformation Specific (ETS) (AID 2282941); details: HepG2 ETS cis-reporter transcription, actives raise or lower the signal
How it was run: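 HepG2 cells transiently transfected with cis-promoter reporter transcription units were dosed for 24 h; reporter mRNA was measured by RT-PCR, 6-FAM primer extension, HpaI digestion and capillary electrophoresis, with bidirectional fitting against DMSO baseline.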

[7] = target: Hepatocyte nuclear factor 3-beta (Homo sapiens) (UniProt Q9Y261); experiment: ATG_FoxA2_CIS: Attagene CIS-FACTORIAL HepG2 Assay for human Forkhead box A2 (FOXA2) (AID 2282942); details: HepG2 cis-reporter transcription factor activity, 24 h; actives raise or lower the signal
Chain of Hepatocyte nuclear factor 3-beta (Homo sapiens) (Q9Y261 whole entry, looked up): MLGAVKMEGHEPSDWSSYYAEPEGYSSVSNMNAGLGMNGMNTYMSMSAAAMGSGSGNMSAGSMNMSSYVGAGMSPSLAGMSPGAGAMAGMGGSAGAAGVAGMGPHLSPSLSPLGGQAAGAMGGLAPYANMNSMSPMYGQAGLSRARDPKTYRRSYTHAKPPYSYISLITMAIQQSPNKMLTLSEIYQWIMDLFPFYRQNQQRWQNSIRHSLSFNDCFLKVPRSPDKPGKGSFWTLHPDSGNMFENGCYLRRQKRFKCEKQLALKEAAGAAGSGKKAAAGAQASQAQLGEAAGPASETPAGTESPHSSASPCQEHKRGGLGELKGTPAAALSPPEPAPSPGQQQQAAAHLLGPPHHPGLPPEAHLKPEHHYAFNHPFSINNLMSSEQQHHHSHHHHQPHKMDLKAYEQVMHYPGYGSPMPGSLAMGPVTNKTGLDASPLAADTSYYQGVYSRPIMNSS
How it was run: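 Transient MRTU transfection of HepG2 liver cells; 24 h treatment; total RNA → oligo(dT) RT → PCR → FAM primer extension → HpaI cut → CE. Bidirectional fit vs DMSO.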

[8] = ATG_FoxO_CIS: Attagene CIS-FACTORIAL HepG2 Assay for human Forkhead box O (FoxO) (AID 2282943); details: HepG2 Attagene cis-reporter, FoxO element, mRNA; actives raise or lower the signal
How it was run: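 Human hepatoma HepG2 cells carry transiently introduced reporter transcription units controlled by cis promoter elements. Chemical treatment lasted 24 h, and mRNA signal was compared with DMSO.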

[9] = ATG_GATA_CIS: Attagene CIS-FACTORIAL HepG2 Assay for human GATA Binding Protein (AID 2282944); details: HepG2 GATA cis-element reporter, Attagene multiplex mRNA; actives raise or lower the signal
How it was run: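 Endogenous transcription factor activity was captured through cis-promoter-driven reporters in transfected HepG2 cells. After 24 h exposure, reporter transcripts were quantified by RT-PCR with fluorescent capillary electrophoresis, and responses fitted both directions against DMSO.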

[10] = ATG_GLI_CIS: Attagene CIS-FACTORIAL HepG2 Assay for human Zinc Finger Protein GLI1 (AID 2282945); details: HepG2, Attagene cis-factorial reporter mRNA, GLI element; actives raise or lower the signal
How it was run: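 Bidirectional curve fits relative to DMSO, using reporter mRNA levels from RT-PCR plus capillary electrophoresis. Cells were HepG2 transiently carrying cis-regulated reporter constructs, harvested 24 h after dosing.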

[11] = ATG_ISRE_CIS: Attagene CIS-FACTORIAL HepG2 Assay for human Interferon Regulatory Factor 1 (IRF1) binding to an Interferon-Stimulated Response Element (ISRE) (AID 2282948); details: HepG2 ISRE cis-reporter (Attagene), mRNA transcription readout; actives raise or lower the signal
How it was run: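 HepG2 cells transiently transfected with multiplexed cis-promoter reporter units; after 24 h compound exposure, reporter mRNA quantified by RT-PCR, FAM labelling, HpaI digestion and capillary electrophoresis. Bidirectional fit versus DMSO baseline.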

[12] = ATG_M_32_CIS: Attagene CIS-FACTORIAL HepG2 Assay for M32 Transcription Factor (Internal Marker) (AID 2282949); details: HepG2 Attagene cis-factorial M32 reporter, mRNA; actives raise or lower the signal;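 note: background control marker of the multiplexed CIS panel rather than a real target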
How it was run: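 Internal background marker read-out: RT-PCR/capillary electrophoresis fluorescence of reporter transcripts from transiently transfected HepG2 cells after 24 h chemical exposure. Activity fitted bidirectionally relative to DMSO negative control.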

[13] = ATG_M_06_CIS: Attagene CIS-FACTORIAL HepG2 Assay for M06 Transcription Factor (Internal Marker) (AID 2282950); details: HepG2 Attagene CIS-FACTORIAL M06 internal marker reporter; actives raise or lower the signal
How it was run: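 Steps: transfect HepG2 with multiplexed cis-element reporter constructs; dose chemical 24 h; extract RNA with DNase treatment; reverse-transcribe, PCR-amplify, 6-FAM label, HpaI digest; separate fragments by capillary electrophoresis. Activity fitted both directions versus DMSO.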

[14] = target: Hypoxia-inducible factor 1-alpha (Homo sapiens) (UniProt Q16665); experiment: ATG_HIF1a_CIS: Attagene CIS-FACTORIAL HepG2 Assay for human Hypoxia Inducible Factor 1 (HIF1A) (AID 2282951); details: HepG2 Attagene cis-factorial HIF1a reporter transcription; actives raise or lower the signal
Chain of Hypoxia-inducible factor 1-alpha (Homo sapiens) (Q16665 whole entry, looked up, the tested form may be a part): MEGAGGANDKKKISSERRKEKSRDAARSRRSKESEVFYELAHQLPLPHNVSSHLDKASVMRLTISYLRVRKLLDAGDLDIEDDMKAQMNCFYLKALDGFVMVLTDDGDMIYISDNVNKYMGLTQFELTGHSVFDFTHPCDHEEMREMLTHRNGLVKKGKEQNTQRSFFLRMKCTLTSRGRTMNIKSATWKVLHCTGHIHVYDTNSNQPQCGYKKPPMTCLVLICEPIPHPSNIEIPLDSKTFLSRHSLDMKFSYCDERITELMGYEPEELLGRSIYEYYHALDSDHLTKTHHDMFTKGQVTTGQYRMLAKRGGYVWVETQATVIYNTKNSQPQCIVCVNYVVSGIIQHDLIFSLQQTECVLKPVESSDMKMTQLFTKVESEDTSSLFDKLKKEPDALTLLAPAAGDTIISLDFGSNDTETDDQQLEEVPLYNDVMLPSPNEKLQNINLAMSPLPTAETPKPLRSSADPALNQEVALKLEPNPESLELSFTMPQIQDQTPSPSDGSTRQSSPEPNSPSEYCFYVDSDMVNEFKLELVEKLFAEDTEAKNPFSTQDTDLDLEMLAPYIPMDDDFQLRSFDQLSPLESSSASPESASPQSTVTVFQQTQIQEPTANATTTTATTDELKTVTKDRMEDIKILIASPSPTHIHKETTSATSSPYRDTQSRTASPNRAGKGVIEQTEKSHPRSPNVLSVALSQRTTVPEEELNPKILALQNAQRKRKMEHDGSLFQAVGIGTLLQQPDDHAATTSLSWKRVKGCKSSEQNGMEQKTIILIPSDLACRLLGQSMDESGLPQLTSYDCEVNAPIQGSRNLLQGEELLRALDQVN
How it was run: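 Transient MRTU transfection of human HepG2 liver cells, 24 h compound treatment, then total RNA isolation, oligo(dT) reverse transcription, PCR amplification, fluorescent labelling and capillary electrophoresis of reporter fragments. Gain or loss relative to DMSO.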

[15] = target: Heat shock factor protein 1 (Homo sapiens) (UniProt Q00613); experiment: ATG_HSE_CIS: Attagene CIS-FACTORIAL HepG2 Assay for human Heat Shock Transcription Factor 1 (HSE) (AID 2282953); details: HepG2 HSE cis-reporter, Attagene RNA transcription; actives raise or lower the signal
Chain of Heat shock factor protein 1 (Homo sapiens) (Q00613 whole entry, looked up, the tested form may be a part): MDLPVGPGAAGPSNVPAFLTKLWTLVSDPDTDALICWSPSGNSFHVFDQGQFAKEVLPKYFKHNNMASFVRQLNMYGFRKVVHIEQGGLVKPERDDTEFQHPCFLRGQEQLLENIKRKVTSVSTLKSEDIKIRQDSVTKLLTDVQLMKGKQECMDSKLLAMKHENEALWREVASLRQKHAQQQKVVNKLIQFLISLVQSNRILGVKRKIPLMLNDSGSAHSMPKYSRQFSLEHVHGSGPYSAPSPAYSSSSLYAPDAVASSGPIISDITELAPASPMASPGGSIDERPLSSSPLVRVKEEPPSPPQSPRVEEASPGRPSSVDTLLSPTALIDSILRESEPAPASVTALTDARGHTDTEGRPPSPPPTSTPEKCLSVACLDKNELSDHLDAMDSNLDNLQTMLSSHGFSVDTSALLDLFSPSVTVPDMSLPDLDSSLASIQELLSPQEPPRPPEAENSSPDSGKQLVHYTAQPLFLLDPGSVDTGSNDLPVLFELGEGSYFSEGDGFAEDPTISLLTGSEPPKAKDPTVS
How it was run: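 Cells were transfected with cis-element-driven reporter constructs, dosed for 24 h, then total RNA was reverse-transcribed and reporter cDNA amplified, FAM-labelled and digested with HpaI. Fragments were resolved by capillary electrophoresis; gain or loss was fitted against DMSO.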

[16] = ATG_MRE_CIS: Attagene CIS-FACTORIAL HepG2 Assay for human Metal Responsive Element (MRE) (AID 2282954); details: HepG2 MRE cis-reporter transcription, Attagene multiplex; actives raise or lower the signal
How it was run: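 After a 24 h chemical exposure, transiently transfected HepG2 cells yield RNA whose reporter sequences are amplified, FAM-labelled and sized by capillary electrophoresis. Curves are fitted bidirectionally relative to DMSO.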

[17] = target: Bile acid receptor (Homo sapiens) (UniProt Q96RI1); experiment: ATG_IR1_CIS: Attagene CIS-FACTORIAL HepG2 Assay for human Nuclear Receptor Subfamily 1 Group H Member 4 (NR1H4), IR1 submotif (AID 2282946); details: IR1 reporter transcription, actives raise or lower the signal
Chain of Bile acid receptor (Homo sapiens) (Q96RI1 whole entry, looked up, the tested form may be a part): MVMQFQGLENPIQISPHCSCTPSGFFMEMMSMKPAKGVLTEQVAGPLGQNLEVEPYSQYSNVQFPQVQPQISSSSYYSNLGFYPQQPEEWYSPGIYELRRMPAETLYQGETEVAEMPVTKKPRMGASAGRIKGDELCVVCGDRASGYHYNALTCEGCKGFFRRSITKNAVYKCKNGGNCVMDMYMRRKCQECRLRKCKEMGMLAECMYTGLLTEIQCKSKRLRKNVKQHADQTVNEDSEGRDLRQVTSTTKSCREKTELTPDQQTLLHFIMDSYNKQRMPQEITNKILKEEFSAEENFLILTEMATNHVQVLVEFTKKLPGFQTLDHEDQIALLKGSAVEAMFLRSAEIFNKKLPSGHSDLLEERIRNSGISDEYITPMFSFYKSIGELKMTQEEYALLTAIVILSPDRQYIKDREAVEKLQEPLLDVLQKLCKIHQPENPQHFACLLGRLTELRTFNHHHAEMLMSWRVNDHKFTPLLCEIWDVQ
How it was run: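 Cells (human HepG2) carry transiently transfected cis-promoter reporter transcription units. Compounds are incubated 24 h, total RNA is reverse-transcribed and amplified, and labelled fragments are resolved by capillary electrophoresis. Curves use DMSO as baseline.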

[18] = target: Hepatocyte nuclear factor 6 (Homo sapiens) (UniProt Q9UBC0); experiment: ATG_HNF6_CIS: Attagene CIS-FACTORIAL HepG2 Assay for human Hepatocyte Nuclear Factor 6 (HNF6) (AID 2282952); details: HepG2 Attagene cis-factorial HNF6 reporter transcription; actives raise or lower the signal
Chain of Hepatocyte nuclear factor 6 (Homo sapiens) (Q9UBC0 whole entry, looked up, the tested form may be a part): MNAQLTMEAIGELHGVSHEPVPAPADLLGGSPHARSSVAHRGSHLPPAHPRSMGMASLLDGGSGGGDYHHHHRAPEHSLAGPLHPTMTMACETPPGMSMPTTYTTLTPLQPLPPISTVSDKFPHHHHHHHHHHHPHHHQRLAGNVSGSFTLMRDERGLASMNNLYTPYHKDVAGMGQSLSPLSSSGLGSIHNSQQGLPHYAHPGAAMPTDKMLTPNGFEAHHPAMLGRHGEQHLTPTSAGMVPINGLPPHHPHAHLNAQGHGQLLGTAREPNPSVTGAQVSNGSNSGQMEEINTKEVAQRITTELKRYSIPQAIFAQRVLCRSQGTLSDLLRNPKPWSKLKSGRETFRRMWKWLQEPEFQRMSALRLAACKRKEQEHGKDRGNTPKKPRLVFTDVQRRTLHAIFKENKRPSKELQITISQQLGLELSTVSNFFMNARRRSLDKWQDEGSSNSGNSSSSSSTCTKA
How it was run: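 HepG2 cells transiently transfected with cis-element-driven multiplexed reporter units measuring endogenous transcription factor activity. After 24 h exposure, reporter mRNA quantified by RT-PCR, FAM-labelled fragments and capillary electrophoresis; bidirectional fitting versus DMSO.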

[19] = ATG_GRE_CIS: Attagene CIS-FACTORIAL HepG2 Assay for human Glucocorticoid Response Elements (GRE) (AID 2282947); details: HepG2 GRE cis-reporter, Attagene multiplex mRNA; actives raise or lower the signal
How it was run: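 Assay uses human hepatoma HepG2 cells transfected with cis-promoter reporter units, exposed 24 h. mRNA from reporters detected by RT-PCR plus capillary electrophoresis; DMSO serves as negative control and baseline.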

With C=CC(=O)NCNC(=O)C=C the outcome [1] was “inactive”, the outcome [2] was “inactive” and the outcome [3] was “inactive”. For the same compound, the outcome [4] was “inactive”, the outcome [5] was “inactive” and the outcome [6] was “inactive”. The outcome [7] was “inactive”, the outcome [8] was “inactive” and the outcome [9] was “inactive”. The outcome [10] was “inactive”, the outcome [11] was “inactive” and the outcome [12] was “inactive”. The outcome [13] was “inactive”, the outcome [14] was “inactive” and the outcome [15] was “inactive”. For the same compound, the outcome [16] was “inactive”.
In the case of Cc1cc(O)ccc1Cl, the outcome [1] is reported as “inactive”, the outcome [2] is reported as “inactive” and the outcome [3] is reported as “inactive”. For the same compound, the outcome [4] was “inactive”, the AC50 [5] was 48.5 µM (active) and the outcome [6] was “inactive”. The outcome [7] was “inactive”, the outcome [8] was “inactive” and the outcome [9] was “inactive”. The outcome [17] was “inactive”, the outcome [11] was “inactive” and the outcome [12] was “inactive”. For the same compound, the outcome [14] was “inactive”, the outcome [15] was “inactive” and the outcome [16] was “inactive”.
In the case of Cc1ccccc1O, the outcome [1] is reported as “inactive”, the outcome [2] is reported as “inactive” and the outcome [3] is reported as “inactive”. For the same compound, the outcome [4] was “inactive”, the outcome [5] was “inactive” and the outcome [6] was “inactive”. The outcome [7] was “inactive”, the outcome [8] was “inactive” and the outcome [9] was “inactive”. The outcome [11] was “inactive”, the outcome [12] was “inactive” and the outcome [14] was “inactive”. The outcome [18] was “inactive”, the outcome [15] was “inactive” and the outcome [16] was “inactive”.
For C[C@]12CCC(=O)C=C1CC[C@@H]1[C@@H]2CC[C@@]2(C)[C@H]1CC[C@]2(C)O, the outcome [1] was “inactive”, the outcome [2] was “inactive” and the outcome [3] was “inactive”. The outcome [4] was “inactive”, the outcome [6] was “inactive” and the outcome [7] was “inactive”. For the same compound, the outcome [8] was “inactive”, the outcome [9] was “inactive” and the outcome [17] was “inactive”. For the same compound, the outcome [11] was “inactive”, the outcome [12] was “inactive” and the outcome [14] was “inactive”. For the same compound, the outcome [18] was “inactive”, the outcome [15] was “inactive” and the AC50 [16] was 132 µM (active) and 129 µM (active) and 79.4 µM (active). For the same compound, the outcome [16] was “inactive”.
In the case of Cc1cc2c3c(c1)C(c1ccccc1)=N[C@@H](NC(=O)c1ccncc1)C(=O)N3CC2, the outcome [1] is reported as “inactive”, the AC50 [3] is reported as 42.8 µM (active) and the outcome [4] is reported as “inactive”. The outcome [5] was “inactive”, the AC50 [6] was 153 µM (active) and the outcome [7] was “inactive”. For the same compound, the outcome [8] was “inactive”, the outcome [9] was “inactive” and the outcome [17] was “inactive”. For the same compound, the AC50 [11] was 102 µM (active), the outcome [12] was “inactive” and the AC50 [14] was 72.4 µM (active). For the same compound, the outcome [15] was “inactive” and the AC50 [16] was 77.1 µM (active).
For OCC(O)CO, the outcome [1] was “inactive”, the outcome [3] was “inactive” and the outcome [4] was “inactive”. For the same compound, the AC50 [5] was 76.6 µM (active), the outcome [5] was “inactive” and the outcome [6] was “inactive”. For the same compound, the outcome [7] was “inactive”, the outcome [8] was “inactive” and the outcome [9] was “inactive”. The outcome [10] was “inactive”, the outcome [17] was “inactive” and the outcome [11] was “inactive”. The outcome [12] was “inactive”, the outcome [14] was “inactive” and the outcome [18] was “inactive”. The outcome [15] was “inactive” and the outcome [16] was “inactive”.
In the case of COS(=O)(=O)OC, the outcome [1] is reported as “inactive”, the outcome [3] is reported as “inactive” and the outcome [4] is reported as “inactive”. For the same compound, the outcome [5] was “inactive”, the outcome [6] was “inactive” and the outcome [7] was “inactive”. For the same compound, the outcome [8] was “inactive”, the outcome [9] was “inactive” and the outcome [10] was “inactive”. For the same compound, the outcome [19] was “inactive”, the outcome [11] was “inactive” and the outcome [12] was “inactive”. The outcome [13] was “inactive”, the AC50 [14] was 26.9 µM (active) and the outcome [18] was “inactive”. For the same compound, the outcome [15] was “inactive” and the outcome [16] was “inactive”.
